Data on 9 compounds can be found in PubChem BioAssay (NCI).

Compounds without any hit were thinned out: in the full panel of roughly 83,000, 20% have a hit.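 Results are percent growth after 48 hours of single-concentration exposure. 100 means growth as in untreated cells, lower positive values show inhibition; negative values down to -100 show cell death.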 Unmarked numbers belong to inactive results. Activity calls are given as the source filed them. Rule for the calls: active = growth percent below 10; inactive = the rest.

Experiment in all cases: NCI-60 one-dose screen, 48 h (100 = growth as untreated, 0 = no growth, -100 = all killed)
Common to all, as to conditions: 10 µM unless noted

Assay [1] deals with NCI-H23 lung.
Assay [2] deals with NCI-H226 lung.
Assay [3] concerns NCI-H322M lung.
Assay [4] has as its system HOP-62 NSCLC.
The test system of assay [5] is NCI-H460 lung.
The subject of assay [6] is HOP-92 NSCLC.
Assay [7] has as its system NCI-H522 lung.
In assay [8] the test system is A549/ATCC NSCLC.
Assay [9] has as its system 786-0 renal.
In assay [10] the test system is DU-145 prostate.
Assay [11] relates to K-562 leukemia.
Assay [12] concerns MALME-3M melanoma.
Assay [13] deals with MDA-MB-231 breast.
Assay [14] concerns RXF 393 renal.
The test system of assay [15] is SF-268 CNS.
Assay [16] concerns SF-295 CNS.
Assay [17] has as its system SF-539 CNS.
The subject of assay [18] is UACC-257 melanoma.
For assay [19], the system named is M14 melanoma.

With `CC(=O)Nc1ccc(C(=O)/C=C/c2ccccc2)cc1`, the growth is 96.1% in assay [1]; 83.5% in [2]; 88.9% in [3]; 101% in assay [4]; 98.3% in assay [5]; 47.8% in [6]. Besides, the growth in assay [7] was 53%; in [8], 76.3%; in [9], 58.3%; in [10], 89.8%; in assay [11] it was 79.9%; in [12] it was 104%. For the same compound, the growth is 93.2% in assay [13]; 97.4% in assay [14]; 85.4% in assay [15]; 104% in assay [16]; 96.6% in assay [17]; 70.3% in [18].

As for `COC1(CC[C@@H](C)COC2OC(CO)C(O)C(O)C2O)O[C@H]2C[C@H]3[C@@H]4CC=C5C[C@@H](OC6OC(CO)C(OC7OC(C)C(O)C(O)C7O)C(O)C6OC6OC(C)C(O)C(O)C6O)CC[C@]5(C)[C@H]4CC[C@]3(C)[C@H]2[C@@H]1C` (stereo partly specified), the growth in assay [1] is -63% (active); in assay [2] it was -57.2% (active); in [3] it was -85.2% (active); in assay [4] it was -83% (active); in [5] it was -90.2% (active); in assay [6], -62% (active). Besides, the growth in [7] is -60.9% (active); in assay [8], -64.7% (active); in assay [9] it was -94.3% (active); in assay [10], -96.2% (active); in assay [11], -22.9% (active); in assay [12], -87.3% (active). For the same compound, the growth in [13] is -70% (active); in [14], -78.1% (active); in [15] it was -90.7% (active); in assay [16], -81.9% (active); in assay [17], -99% (active); in assay [18], -47.4% (active).

Consider `CC(C)n1nc(C#Cc2cccc(O)c2)c2c(N)ncnc21`, for which the growth in assay [1] is -28.4% (active); in assay [2], -41.8% (active); in assay [3] it was -30.3% (active); in assay [4], -52.5% (active); in assay [5], -5.33% (active); in assay [6], -70.5% (active). The growth in [7] was -44.5% (active); in assay [8] it was -60% (active); in assay [9] it was -72% (active); in assay [10], -6.9% (active); in assay [11], -23% (active); in [12], -74.9% (active). Also, the growth is -67.7% (active) in assay [13]; -87.2% (active) in assay [14]; -49.4% (active) in assay [15]; -71.9% (active) in assay [16]; -75.4% (active) in assay [17]; -41.4% (active) in assay [18]. Besides, in assay [19], the growth is -63.8% (active).

As to `CCCc1nc2ccccn2c1Nc1ccc(C(=O)NO)cc1`, the growth in assay [1] was 61.4%; in [2], 92.6%; in assay [3], 97.4%; in assay [4], 90.4%; in assay [5], 85.9%; in assay [6], 103%. Moreover, the growth in [7] was 64.9%; in assay [8] it was 97.1%; in assay [9], 95.5%; in [10], 88.3%; in assay [11], 89.5%; in assay [12], 86.7%. The growth in [13] was 111%; in assay [14] it was 96%; in assay [15] it was 94.2%; in assay [16], 93.8%; in [17], 99.3%; in [18] it was 76.1%.

Take `Cc1c2c(cn1Cc1ccccc1)CCc1cn[nH]c1-2`: the growth in assay [1] was 89.2%; in [2], 101%; in [3], 106%; in [4], 89.1%; in [5] it was 101%; in assay [6], 70.1%. Also, the growth in [7] is 97.5%; in assay [8] it was 99.3%; in assay [9], 98.1%; in assay [10] it was 117%; in assay [11], 51.8%; in [12] it was 105%. The growth in [13] was 89.3%; in assay [14], 87.6%; in [15] it was 89.6%; in [16] it was 81.5%; in assay [17], 92.7%; in [18], 107%.

As for `CC(C)(C)Nc1c(-c2c3ccccc3cc3ccccc23)nc2ccccn12`, the growth in assay [1] is 77.4%; in assay [2], 83.9%; in assay [3], 71.2%; in assay [4], 65.1%; in assay [5] it was 77%; in [6], 45%. Moreover, the growth in assay [7] is 59.1%; in assay [8], 49.4%; in assay [9] it was 72%; in [10] it was 92.7%; in assay [11] it was 42%; in assay [12] it was 80.6%. Further, the growth in assay [13] is 80.7%; in assay [14], 82.4%; in assay [15] it was 82.9%; in assay [16] it was 69.7%; in [17], 78.2%; in assay [18] it was 75.5%. The growth in assay [19] was 70.3%.

Turning to `CCCN1CCN(c2ccc3nc(-c4ccc5nc(-c6ccc(OCC)c(OCC)c6)[nH]c5c4)[nH]c3c2)CC1`, the growth in assay [1] is -53.3% (active); in assay [2] it was -58.2% (active); in assay [3], -18.7% (active); in assay [4], -64.9% (active); in assay [5] it was -80.3% (active); in assay [6], 40.5%. Further, the growth is -44.8% (active) in assay [7]; -50.2% (active) in assay [8]; -89% (active) in assay [9]; -64.1% (active) in assay [10]; -5.53% (active) in [11]; -82.4% (active) in assay [12]. For the same compound, the growth is -80.2% (active) in assay [13]; -92.3% (active) in assay [14]; 15.8% in assay [15]; -63.2% (active) in assay [16]; -87.9% (active) in assay [17]; -29.7% (active) in assay [18]. Also, the growth in [19] was -65.7% (active).

For the compound `CCOC(=O)c1c2c(c(C)n1C)-c1nn(Cc3ccc(OC)cc3)cc1CC2`, the growth in assay [1] was 83.2%; in assay [2] it was 94.5%; in assay [3], 190%; in assay [4], 132%; in [5] it was 111%; in assay [6], -0.787% (active). Besides, the growth was 90.7% in assay [7]; 91.9% in assay [8]; 74.7% in assay [9]; 106% in assay [10]; 69.1% in [11]; 161% in assay [12]. Also, the growth in assay [13] is 98.2%; in assay [14], 113%; in assay [15], 103%; in assay [16], 100%; in assay [17] it was 111%; in assay [18], 113%.

With `CCOC(=O)c1c(C)nc2c(c1N)/C(=C/c1cc(OC)c(OC)c(OC)c1)C(=O)N2c1ccc(OC)cc1`, the growth in assay [1] was 78.8%; in assay [2] it was 86.7%; in assay [3], 88.4%; in assay [4] it was 128%; in [5], 48.5%; in assay [6], 40.7%. Also, the growth is 50.4% in assay [7]; 88.8% in assay [8]; 44.5% in assay [9]; 16.3% in assay [10]; 23.4% in assay [11]; 76% in assay [12]. Also, the growth in [13] was 67%; in [14], 87.2%; in assay [15] it was 45.9%; in [16], 88.1%; in [17], 80.2%; in assay [18], 73.6%. In addition, the growth in assay [19] was 43.6%.
